The list is not random: actives were taken first. Their share in the collection is about 3.5%.
TEAD-YAP inh = TEAD-YAP interaction inhibition. HEK-TIYL cells, TEAD-Gal4/YAP UAS-luciferase luminescence. inhibition, % at 9.12 µM. 1.4% of 640,000 active. AID 1259422; in the data active = inhibition above about 32%;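 note: 0% = median of test compound wells and 100% = reference inhibitor wells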
FBW7 act = activators of human E3 ligase FBW7 | AlphaScreen FBW7–phospho-cyclin E peptide binding, activator screen | 0.13% of 650,000 active | normalized activity (activation), % at 26.1 µM | AID 1259310; in the data active = normalized activity above about 1.9%;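 note: purified mutant Fbw7 with reduced substrate affinity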
GPR151 activ = activators of human GPR151. AID 1508602. PathHunter beta-arrestin GPR151 cells, luminescence. 1% of 650,000 active. activation, % at 11.2 µM. Q8TDV0; in the data active = activation above about 4.9%;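 note: 0% = median of compound wells and 100% = cells with positive control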
MITF primary = inhibitors of human MITF. AID 1259374. 0.91% of 650,000 active. inhibition, % at 2.6 µM. AlphaScreen MITF homodimerization, bead proximity signal. O75030; in the data active = inhibition above about 50%;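 note: 0% = vehicle wells with protein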
Target sequence (O75030 whole entry, looked up): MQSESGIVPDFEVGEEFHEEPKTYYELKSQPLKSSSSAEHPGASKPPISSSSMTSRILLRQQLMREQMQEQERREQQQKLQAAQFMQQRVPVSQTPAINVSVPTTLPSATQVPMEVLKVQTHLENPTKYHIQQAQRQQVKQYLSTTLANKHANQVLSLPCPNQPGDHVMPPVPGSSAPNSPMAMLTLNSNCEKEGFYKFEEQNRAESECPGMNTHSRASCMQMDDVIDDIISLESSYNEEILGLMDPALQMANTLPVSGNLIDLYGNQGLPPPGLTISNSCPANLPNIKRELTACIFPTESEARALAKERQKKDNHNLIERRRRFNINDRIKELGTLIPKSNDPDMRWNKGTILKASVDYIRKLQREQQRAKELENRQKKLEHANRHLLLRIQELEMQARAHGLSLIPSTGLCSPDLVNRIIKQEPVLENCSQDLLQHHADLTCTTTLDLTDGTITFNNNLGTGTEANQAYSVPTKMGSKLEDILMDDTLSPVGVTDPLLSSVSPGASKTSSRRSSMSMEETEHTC
GPR151 conf act = confirmation of human GPR151 activators. shares compounds with GPR151 activ. GPR151 PathHunter beta-arrestin cells, luminescence, 90 min; % of EA-reagent control over plate median. activation, % at 11.2 µM. 6,700 tested, under 10 active. AID 1508609;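 active = mean percent activation across replicates above the confirmation screen cutoff of 4.91%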
GPR119 ag = activates human GPR119 in a GPR151 counter-screen. 0.3% of 6,700 active. shares compounds with GPR151 activ. activation, % at 11.2 µM. GPR119 PathHunter beta-arrestin cells, luminescence, 90 min; 0 = compound-well median, 100 = enzyme-acceptor control;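 active = mean percent activation in the counterscreen above 29.09%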;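 note: counterscreen on off-target GPR119 to flag nonselective hits from the GPR151 activator screen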
* hit, by the source's call; x = not tested or not shown.

SMILES	TEAD-YAP inh	FBW7 act	GPR151 activ	MITF primary	GPR151 conf act	GPR119 ag
CCOC(=O)c1sc(N)c(C#N)c1CSc1nnc(-c2ccco2)o1	-12.1	0.0	0.5	6.4	x	x
Cc1cc(=O)[nH]c(N/N=C\c2ccccc2F)n1	-13.8	0.0	-0.6	8.6	x	x
COc1cccc(OC)c1C(=O)Nc1nc2ccc3sc(C)nc3c2s1	-7.9	0.0	-0.9	11.8	x	x
Cc1cccc(OCC(=O)Nc2ccc(S(=O)(=O)N(C)Cc3ccccc3)cc2)c1	-9.0	0.2	5.6*	-6.6	0.4	4.3
COc1c(Cl)cc(C(=O)Nc2cccc(C(=O)O)c2)cc1Cl	-26.0	0.1	5.7*	6.2	0.6	16.6
CCCNC(=O)c1cc(NCC)nc2ccccc12	-4.9	-0.1	5.2*	-4.6	0.9	-0.5
Cc1nc(N2CCOCC2)nc2c1CCC2	-11.2	0.1	10.4*	6.8	-0.9	-10.2
CCc1ccc(N(CC(=O)NCc2ccco2)S(=O)(=O)c2ccccc2)cc1	4.5	-0.2	0.7	-2.3	x	x
COc1ccc2nc(N3CCC(C(=O)N4CCCC4)CC3)sc2c1	-27.5	0.1	6.9*	-7.0	-0.2	1.2
N#Cc1cccc(C(=O)NC2CCCC2)c1	9.9	0.5	5.2*	-3.4	2.6	4.5
CC1CN(CC(=O)NCc2nc(-c3ccccc3)n[nH]2)Cc2ccccc2O1 (configuration not stated)	6.0	-0.2	-0.1	1.4	x	x
O=[N+]([O-])c1ccc(OCCCNCc2ccco2)cc1	-3.8	0.0	-0.1	31.8	x	x
O=C(NCCc1c[nH]c2ccccc12)C(c1ccccc1)N1Cc2ccccc2C1=O (configuration not stated)	0.2	0.0	5.2*	10.4	-0.5	-8.2
Cc1cccc(N2C(=O)NC(=O)/C(=C\c3ccc(O)cc3)C2=O)c1C	7.1	-0.1	-0.2	-3.6	x	x
CCCCOC(C)n1cc(Cl)c(=O)[nH]c1=O (configuration not stated)	6.9	0.1	5.1*	8.2	0.5	-2.0
O=c1ccn([C@@H]2O[C@H](COP(=O)(O)OP(=O)(O)O)[C@@H](O)[C@H]2O)c(=O)[nH]1	0.1	0.1	5.1*	19.1	-0.6	-1.9
CCN(CCCNC(=O)c1c(C)cc(=O)oc1C)c1ccccc1	-10.1	-0.1	5.1*	2.9	-0.8	-8.0
Cc1cccc(N2C(=O)NC(=O)/C(=C\c3ccc(N(C)C)c([N+](=O)[O-])c3)C2=O)c1	-10.9	-0.1	5.6*	0.1	-0.6	-5.4
COc1ccc(/C=C(/NC(=O)c2ccc(Br)cc2)C(=O)NCC(=O)O)cc1	-6.2	0.1	-0.6	9.4	x	x
C=CCn1c(SC(C)C)nc2c1c(=O)n(C)c(=O)n2C	-1.2	-0.3	8.6*	3.1	-0.1	3.5
CSc1ccccc1NC(=O)c1nn2c(c1Br)NC(c1cccs1)CC2C(F)(F)F (configuration not stated)	-7.9	-0.1	-1.6	13.5	x	x
O=C(CN1CCN(Cc2ccccc2)C1=O)NCc1ccc(Cl)cc1	-9.0	-0.3	13.3*	-3.5	0.5	2.0
O=C(CCS(=O)(=O)c1ccc2c(c1)OCC(=O)N2)Nc1ccc(OC(F)(F)F)cc1	-0.3	0.2	7.1*	9.5	-1.2	-10.0
COc1ccc(S(=O)(=O)NNC(=O)Nc2ccc(Cl)cc2)cc1	-4.5	-0.1	8.3*	-4.9	1.3	8.7
O=C1c2ccccc2NC2(C(=O)N(Cc3ccccc3Cl)c3ccccc32)N1CCc1ccccc1 (configuration not stated)	-6.7	0.0	3.0	4.2	x	x
SMILES	TEAD-YAP inh	FBW7 act	GPR151 activ	MITF primary	GPR151 conf act	GPR119 ag
c1ccc(Nc2nc(Nc3ccc(N4CCOCC4)cc3)c3[nH]cnc3n2)nc1	10.1	0.5	-1.0	5.3	x	x
Cc1nc(NC(=O)c2ccccc2F)sc1C(=O)O	5.1	0.6	-6.1	17.9	x	x
COCCNC(=O)Nc1nc(-c2ccc(F)cc2)cs1	-0.8	-0.1	1.1	3.8	x	x
COc1ccc(N2C(=O)/C(=C/c3ccsc3)C(=O)NC2=S)c(OC)c1	1.4	-0.4	2.6	11.5	x	x
Cc1n[nH]c(C)c1CCC(=O)Nc1cc(F)ccc1F	4.0	0.0	2.6	-3.5	x	x
COc1ccccc1NC(=O)N1CCC(c2nc(-c3cccc(C(F)(F)F)c3)no2)CC1	-3.5	0.3	11.5*	5.4	-0.4	-10.1
O=C(c1ccc(F)cc1)N(Cc1cccnc1)Cc1cc2ccccc2[nH]c1=O	-3.3	-0.1	7.0*	0.9	1.3	12.3
CSc1ccc(S(=O)(=O)Nc2cccc(C(F)(F)F)c2)cc1	7.1	0.0	-0.3	-8.1	x	x
Cc1ccc(N2C(=O)c3cccc4c(N5CCCCC5)ccc(c34)C2=O)c2cccnc12	5.9	0.2	2.1	4.3	x	x
Cn1nccc1Nc1ccc(N2CCC(C(=O)NCc3cccc(C(F)(F)F)c3)CC2)nn1	10.8	0.0	5.2*	-3.3	1.3	1.1
O=C(Nc1cc([N+](=O)[O-])ccc1F)c1cccc(Br)c1	17.6	-0.1	1.0	-2.6	x	x
COC(=O)c1sc(NC(=O)COc2ccc(Cl)cc2C)c(C(N)=O)c1C	2.6	0.1	-1.7	13.5	x	x
CC(NC(=O)CN(c1ccc(Oc2ccccc2)cc1)S(C)(=O)=O)c1ccccc1 (configuration not stated)	-0.1	-0.2	-0.7	13.7	x	x
COc1ccc(-c2nnc(SCC(=O)Nc3cccc(Cl)c3C)nc2-c2ccc(OC)cc2)cc1	8.7	0.0	5.8*	1.7	-0.8	-5.9
CCCCCCOc1ccc(-c2ncc(CCCCC)cn2)cc1	5.6	-0.2	5.8*	0.0	-0.4	-8.6
O=C(Nc1ccc(S(=O)(=O)Nc2nccs2)cc1)C(c1ccccc1)c1ccccc1	0.4	0.1	5.5*	8.5	0.2	0.0
Nc1nonc1C(=O)N/N=C/c1ccc(O)cc1	-3.0	-0.1	-7.5	-17.8	x	x
CCCNC(=O)CSc1nc2ccccc2n1CC(=O)NC1CCCC1	-8.5	0.1	7.8*	-26.9	0.0	-1.6
O=C(Oc1ccc(C2Oc3ccccc3C3CC(c4cccc5ccccc45)=NN32)cc1)c1ccccc1 (configuration not stated)	-2.3	-0.2	0.3	-10.5	x	x
CN(C)CCNc1nc2c(c(=O)[nH]c(=O)n2C)n1Cc1ccc([N+](=O)[O-])cc1	4.7	0.2	5.1*	9.1	0.7	6.0
CCn1c(SCC(=O)c2ccccc2)nnc1C(C)C	-15.0	0.1	12.7*	-8.6	0.8	9.3
CC(=O)c1cc(C(=O)N2CC[C@H]3[C@H](CCCN3C(=O)C3=CCCC3)C2)cs1	4.0	-0.1	0.9	-1.7	x	x
